From PubChem BioAssay (Tox21)
Records with an inconclusive call do not appear. A call without a number means that no potency is given here. Active and inactive are the calls of the source. Calls follow the shape of the dose curve; as a rule, active = well fitted cell-killing curve with a large enough effect in the repeat runs; inconclusive = weak or mixed curves, or effect the other way; inactive = flat fitted curve, though single readings scatter.

Assay: cAMP Responsive Elements (CRE) small molecule agonists, cell-based qHTS assay: qHTS cell viability counter screen (AID 2060914);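 also: viability read after 3 h of compound exposure; nearly all actives have a fitted effect of over 50% in size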
Conditions: CRE-bla HEK293T viability, CellTiter-Glo luminescence, 5 h; series mostly up to 92.4 µM
Procedure, shortened: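 CRE-bla HEK 293T cells, plated 18 h at 37 °C, were exposed to compounds for 3 h at 37 °C/5% CO2. Viability was then measured in the same wells by CellTiter-Glo luminescence after 30 min at room temperature.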
For `CCCC/C=C\CCCCCCCCCC=O`, the Potency was “inactive”.
For `Nc1ccc2c3c(cccc13)-c1ccccc1-2`, the Potency was “inactive”.
In the case of `Nc1ccc(N=Nc2ccccc2)c(N)c1`, the Potency was “inactive”.
In the case of `COc1nc(N)nc2c1ncn2[C@@H]1O[C@H](CO)[C@@H](O)[C@@H]1O`, the Potency was “inactive”.
For `CC(O)Cn1cnc2c1c(=O)n(C)c(=O)n2C` (stereo not given), the Potency was “inactive”.
In the case of `Cc1cc(C(C)(C)C)c(O)c(C)c1Cn1c(=O)n(Cc2c(C)cc(C(C)(C)C)c(O)c2C)c(=O)n(Cc2c(C)cc(C(C)(C)C)c(O)c2C)c1=O`, the Potency was “inactive”.
With `CC(C)C[C@H](NC(=O)CNC(=O)[C@H](Cc1ccc(O)cc1)NC(=O)[C@H](CO)NC(=O)[C@H](Cc1c[nH]c2ccccc12)NC(=O)[C@H](Cc1cnc[nH]1)NC(=O)[C@@H]1CCC(=O)N1)C(=O)N[C@@H](CCCN=C(N)N)C(=O)N1CCC[C@H]1C(=O)NCC(N)=O` (stereo in doubt) the Potency was “inactive”.
For `CCCCC1C(=O)N(c2ccccc2)N(c2ccccc2)C1=O`, the Potency was “inactive”.
For `O=Cc1ccc(Cl)c([N+](=O)[O-])c1`, the Potency was “inactive”.
In the case of `O=C1CCCCC1`, the Potency was “inactive”.
With `ClCCl` the Potency was “inactive”.
With `Cc1cccc(C)c1NC(=O)CC12CCCN1CCC2` the Potency was “inactive”.
With `N#Cc1ccccc1` the Potency was “inactive”.
With `O=C1CCCc2c1cc1ccc3cccc4ccc2c1c34` the Potency was “inactive”.
For `CCCOc1ccc2c(c1)CC[C@@H]1[C@@H]2CC[C@]2(C)C(OC)CC[C@@H]12` (stereo not given in full), the Potency was “inactive”.
In the case of `C=CC(=O)OCCCCCCOC(=O)C=C`, the Potency was “inactive”.
In the case of `Cc1ccnc2ccccc12`, the Potency was “inactive”.
For `CCN(CC)C(=O)N1CCN(C)CC1`, the Potency was “inactive”.
For `CCN(CC)CCNc1ccc(CNC=O)c2sc3ccc(OC)cc3c(=O)c12`, the Potency was “inactive”.
With `O=C(O)CCCCCCCCCCCC(=O)O` the Potency was “inactive”.
With `Cc1cc(C(=C2C=CC(=Nc3ccc(S(=O)(=O)O)cc3S(=O)(=O)O)C=C2)c2ccc(Nc3ccc(S(=O)(=O)O)cc3)cc2)ccc1N` the Potency was “inactive”.
For `O=C(O)CCCCCCCCC(=O)O`, the Potency was “inactive”.
With `O=C1OC(c2ccc(O)cc2)(c2ccc(O)cc2)c2ccccc21` the Potency was “inactive”.
In the case of `CCCC(=O)OCOC(=O)C1=C(C)NC(C)=C(C(=O)OC)C1c1cccc(Cl)c1Cl` (stereo not given), the Potency was “inactive”.
In the case of `O=C(O)c1cccc(C(=O)O)c1`, the Potency was “inactive”.
In the case of `CCOCCC(=O)OCC`, the Potency was “inactive”.
In the case of `Cc1ccc(O)c(C(C)(C)C)c1`, the Potency was “inactive”.
With `Oc1ccc(/C=C/c2cc(O)cc(O)c2)cc1` the Potency was “inactive”.
For `O=C(O)/C=C/C(=O)O`, the Potency was “inactive”.
With `COCN(COC)c1nc(N(COC)COC)nc(N(COC)COC)n1` the Potency was “inactive”.
In the case of `CCN(CC)c1cccc(O)c1`, the Potency was “inactive”.
With `O=c1cc[nH]c(=O)[nH]1` the Potency was “inactive”.
For `C=COCC(C)C`, the Potency was “inactive”.
In the case of `Nc1ccc(S(=O)(=O)c2ccc(N)cc2)cc1`, the Potency was “inactive”.
For `CSc1ccc2c(c1)C(N1CCN(C)CC1)Cc1ccccc1S2` (stereo not given), the Potency was “inactive”.
In the case of `O=Cc1ccc(Cl)cc1`, the Potency was “inactive”.
For `COC(=O)[C@H]1[C@H]2C[C@@H]3c4[nH]c5cc(OC)ccc5c4CCN3C[C@H]2C[C@@H](OC(=O)c2cc(OC)c(OC)c(OC)c2)[C@@H]1OC`, the Potency was “inactive”.
For `O=C1[C@H]2CCCC[C@H]2C(=O)N1CCCCN1CCN(c2nsc3ccccc23)CC1`, the Potency was “inactive”.
In the case of `C1COC(NC(C2CC2)C2CC2)=N1`, the Potency was “inactive”.
For `OCCC1CCCCN1` (stereo not given), the Potency was “inactive”.
